Outcome and Potency data for 14 molecules are collected here from PubChem BioAssay (Tox21).

Test [1] in a line: qHTS assay to test for compound auto fluorescence at 535 nm (green) in HEK293 cells (AID 720680). Background: qHTS replaces the single test concentration by a dilution series.
Test [2] is described as follows: qHTS assay to test for compound auto fluorescence at 460 nm (blue) in HEK293 cell free culture (AID 720681). In outline: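 Compounds were added to cell-free DMEM with 10% FBS and fluorescence read directly. The blue channel used 405 nm excitation and 460 nm emission, with triamterene as the reference fluorophore.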
Test [3] can be described thus: qHTS assay to test for compound auto fluorescence at 535 nm (green) in HEK293 cell free culture (AID 720682). In outline: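 DMEM + 10% FBS, cell-free; cpd or DMSO pinned in; Ex485/Em535 read; output as fluorescein-equivalent signal.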
Test [4] can be described thus: qHTS assay to test for compound auto fluorescence at 590 nm (red) in HEK293 cell free culture (AID 720683). In outline:
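Cell-free wells of DMEM with 10% FBS received compound, and intrinsic fluorescence was read at excitation/emission 540/590 nm. Values expressed as equivalence to Rose Bengal sodium.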

Test [5] is described as follows: qHTS assay to test for compound auto fluorescence at 590 nm (red) in HepG2 cell free culture (AID 720684). In outline:
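Auto fluorescence equivalency versus Rose Bengal sodium, red channel Ex/Em 540/590 nm; compounds in cell-free MEM/10% FBS; DMSO vehicle control.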

The nature of test [6]: qHTS assay to test for compound auto fluorescence at 460 nm (blue) in HepG2 cell free culture (AID 720685). In outline: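 Cell-free plates of MEM plus 10% FBS received 23 nL compound or DMSO vehicle; blue-channel (405/460 nm) intensity scored against triamterene as reference fluorophore.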
Test [7] can be described thus: qHTS assay to test for compound auto fluorescence at 535 nm (green) in HepG2 cell free culture (AID 720686).
Test [8] can be described thus: qHTS assay to test for compound auto fluorescence at 460 nm (blue) in HepG2 cells (AID 720687). In outline:
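HepG2 cells in MEM with 10% FBS, attached overnight at 37 C, were exposed to compound or DMSO for 1 hr at 37 C, 5% CO2. Blue fluorescence was read at 405/460 nm, with triamterene as reference fluorophore.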

The nature of test [9]: qHTS assay to identify small molecule antagonists of the glucocorticoid receptor (GR) signaling pathway - cell viability counter screen (AID 720693). Also: nearly all actives have a fitted effect of over 55% in size.
Test [10] is described as follows: qHTS assay for identifying genotoxic compounds that show differential cytotoxicity against isogenic chicken DT40 cell lines with known DNA damage response pathways - wild type cell line (AID 743012). Also: nearly all actives have a fitted effect of over 60% in size. Also: potency is read from the fitted curve at half-maximal effect. In outline: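 Viability by ATP luminescence (CellTiter-Glo, 30 min RT) after 40 h compound treatment at 37 C/5% CO2, using 300 parental DNA repair-proficient DT40 cells per well.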

Test [11] can be described thus: qHTS assay for identifying genotoxic compounds that show differential cytotoxicity against isogenic chicken DT40 cell lines with known DNA damage response pathways - Rev3 mutant cell line (AID 743014). Also: nearly all actives have a fitted effect of over 55% in size.
Test [12] in a line: qHTS assay for identifying genotoxic compounds that show differential cytotoxicity against isogenic chicken DT40 cell lines with known DNA damage response pathways - Rad54/Ku70 mutant cell line (AID 743015). Also: nearly all actives have a fitted effect of over 60% in size. Also: potency is read from the fitted curve at half-maximal effect.
The nature of test [13]: qHTS assay to identify small molecule antagonists of the androgen receptor (AR) signaling pathway - cell viability counter screen (AID 743033; also: nearly all actives have a fitted effect of over 45% in size).
A short description of test [14]: qHTS assay to identify small molecule antagonists of the androgen receptor (AR) signaling pathway using the MDA cell line - cell viability counter screen (AID 743041; also: nearly all actives have a fitted effect of over 45% in size). In outline: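 Compound exposure lasted 16 h at 37C in MDA-kb2 AR-luc cells stimulated with R1881. Protease-based CellTiter-Fluor reagent was applied for the final 30 min and fluorescence measured.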

Test [15] addresses Androgen receptor (Homo sapiens) (UniProt P10275). Put plainly: qHTS assay to identify small molecule agonists of the androgen receptor (AR) signaling pathway (AID 743036; active = well fitted activation curve with a large enough effect in the signal ratio in the repeat runs, with a control signal flat, not every such curve was filed as active; the % refers to the signal ratio). In outline:
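Screening used 2,000 AR-bla HEK293 cells per well, treated 16 h at 37C with test compounds in DMSO alongside positive and DMSO-only controls; beta-lactamase activity was then read by LiveBLAzer B/G FRET fluorescence after 2 h at room temperature.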

For test [16] the target is unchanged. Put plainly: qHTS assay to identify small molecule agonists of the androgen receptor (AR) signaling pathway using the MDA cell line (AID 743040; also: nearly all actives have a fitted effect of over 20% in size). In outline:
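Testing was done with the MDA-kb2 AR-luc line, a human breast carcinoma stably transfected with MMTV-luciferase containing AR and GR response elements. Cells were exposed 16 h at 37C before ONE-Glo luminescence detection.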

Test [17] has the same target. Put plainly: qHTS assay to identify small molecule antagonists of the androgen receptor (AR) signaling pathway using the MDA cell line (AID 743042; also: nearly all actives have a fitted effect of over 55% in size). In outline: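 MDA-kb2 breast carcinoma cells carrying MMTV-luciferase (AR/GR responsive) were co-treated with compounds and the agonist R1881 for 16 h at 37C. Inhibition read as ONE-Glo luminescence; CellTiter-Fluor fluorescence measured in parallel for cytotoxicity.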

Test [18] has as its target Glucocorticoid receptor (Homo sapiens) (UniProt P04150). Kind of test: qHTS assay to identify small molecule agonists of the glucocorticoid receptor (GR) signaling pathway (AID 720691; active = well fitted activation curve with a large enough effect in the signal ratio in the repeat runs, not every such curve was filed as active; the % refers to the signal ratio). In outline:
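Agonist-mode qHTS in HeLa cells stably expressing a glucocorticoid-response-element beta-lactamase reporter. Fluorescence intensity read with FRET substrate (2 h, room temperature) after 18 h compound treatment at 37 C.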

Inconclusive results are not listed. Active and inactive are the calls of the source. Unless noted, calls follow the shape of the dose curve; as a rule, active = well fitted curve in the direction sought with a large enough effect in the repeat runs; inconclusive = weak or mixed curves; inactive = no such curve, though single readings can be large; an effect the other way counts as inactive or inconclusive.

Androgen receptor (Homo sapiens), sequence (P10275 whole entry, looked up): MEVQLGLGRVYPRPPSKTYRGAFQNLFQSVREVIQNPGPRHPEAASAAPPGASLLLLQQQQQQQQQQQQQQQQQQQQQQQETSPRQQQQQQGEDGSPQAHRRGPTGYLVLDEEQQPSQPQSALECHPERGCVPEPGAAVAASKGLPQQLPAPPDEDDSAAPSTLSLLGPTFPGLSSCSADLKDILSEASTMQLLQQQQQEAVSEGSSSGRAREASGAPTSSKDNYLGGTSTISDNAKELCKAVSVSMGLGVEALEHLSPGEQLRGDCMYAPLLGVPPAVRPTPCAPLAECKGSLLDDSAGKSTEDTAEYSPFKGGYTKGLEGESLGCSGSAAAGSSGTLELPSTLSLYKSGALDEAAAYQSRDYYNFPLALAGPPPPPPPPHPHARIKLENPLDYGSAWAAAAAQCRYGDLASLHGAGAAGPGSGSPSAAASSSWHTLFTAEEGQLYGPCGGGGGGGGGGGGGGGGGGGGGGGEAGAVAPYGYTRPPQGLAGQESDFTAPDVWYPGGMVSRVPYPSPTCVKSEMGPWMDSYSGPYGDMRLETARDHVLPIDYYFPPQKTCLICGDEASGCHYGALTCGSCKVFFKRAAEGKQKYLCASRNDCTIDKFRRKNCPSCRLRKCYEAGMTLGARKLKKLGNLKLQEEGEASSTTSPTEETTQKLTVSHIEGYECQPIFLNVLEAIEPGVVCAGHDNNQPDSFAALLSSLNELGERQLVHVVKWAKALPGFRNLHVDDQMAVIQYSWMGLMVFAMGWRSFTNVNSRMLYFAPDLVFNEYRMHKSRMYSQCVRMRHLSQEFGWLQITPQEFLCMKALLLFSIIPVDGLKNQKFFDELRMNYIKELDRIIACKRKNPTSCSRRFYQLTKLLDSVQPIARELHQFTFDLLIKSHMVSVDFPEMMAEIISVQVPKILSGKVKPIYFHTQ
Glucocorticoid receptor (Homo sapiens), sequence (P04150 whole entry, looked up): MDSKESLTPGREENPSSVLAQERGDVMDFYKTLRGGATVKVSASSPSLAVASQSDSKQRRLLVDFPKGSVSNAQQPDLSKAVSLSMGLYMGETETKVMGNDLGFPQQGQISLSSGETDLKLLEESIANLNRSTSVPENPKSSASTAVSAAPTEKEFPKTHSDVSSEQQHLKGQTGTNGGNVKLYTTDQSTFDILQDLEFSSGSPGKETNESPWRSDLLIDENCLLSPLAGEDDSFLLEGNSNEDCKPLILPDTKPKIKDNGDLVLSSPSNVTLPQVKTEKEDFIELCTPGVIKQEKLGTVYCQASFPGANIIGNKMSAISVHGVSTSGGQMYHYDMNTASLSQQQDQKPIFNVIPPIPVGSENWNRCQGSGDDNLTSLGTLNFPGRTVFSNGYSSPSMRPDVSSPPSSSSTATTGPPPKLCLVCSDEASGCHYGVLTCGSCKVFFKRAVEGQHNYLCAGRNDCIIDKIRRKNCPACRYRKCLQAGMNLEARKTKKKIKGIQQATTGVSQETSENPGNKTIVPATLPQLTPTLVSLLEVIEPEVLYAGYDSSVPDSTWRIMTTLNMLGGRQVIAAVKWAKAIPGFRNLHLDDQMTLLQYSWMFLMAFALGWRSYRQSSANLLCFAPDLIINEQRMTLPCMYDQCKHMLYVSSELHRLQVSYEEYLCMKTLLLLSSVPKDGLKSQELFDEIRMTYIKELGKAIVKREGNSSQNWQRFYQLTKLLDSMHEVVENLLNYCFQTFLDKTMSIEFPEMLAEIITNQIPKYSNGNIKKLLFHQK

On to `C[N+](C)(C)CCCCCC[N+](C)(C)C`, for which the call in [1], in [2], in test [3], in test [4], in test [5] and in test [6] was inactive. Further, the molecule was called inactive in [7], in test [8] and in test [9]. The Potency entry in test [10], in [11], in [12], in test [13] and in test [14] was “inactive” in each case.

`COC(=O)[C@@H](N)Cc1ccc(O)c(O)c1`: the molecule was classed as inactive in test [1], in [2], in test [3], in test [4], in test [5] and in test [6]. Further, the outcome in test [7], in test [8], in test [9] and in test [15] was inactive. Besides, the results for the Potency in test [10] and in test [12] were 29.8 µM (active) and 33.5 µM (active), respectively. Moreover, the Potency entry in test [13], in test [16], in test [14] and in [17] was “inactive” throughout.

In the case of `C=C[Si](OC(=C)C)(OC(=C)C)OC(=C)C`, the outcome in test [1], in test [2], in test [3], in [4], in test [5] and in test [6] was inactive. For the same molecule, the result in test [7], in test [8] and in test [9] was inactive. For the same molecule, the Potency entry in test [10], in test [11], in test [12], in test [13] and in [14] was “inactive” in each case.

On to `NC(CSCC(=O)O)C(=O)O` (stereo not drawn), for which the molecule was classed as inactive in [1], in test [2], in [3], in [4], in test [5] and in test [6]. In addition, the molecule was called inactive in [7], in test [8] and in [9]. Moreover, the Potency entry in test [10], in test [11], in test [12], in [13] and in [14] was “inactive” each time.

Take `CC(C)CNCC(C)C`: the result in test [1], in test [2], in test [3], in [4], in test [5] and in [6] was inactive. For the same molecule, the molecule was classed as inactive in test [7], in [8] and in test [9]. Moreover, the Potency entry in [10], in [11], in test [12], in [13] and in test [14] was “inactive” in each case.

On to `CCc1nccnc1CC`, for which the result in [1], in test [2], in test [3], in test [4], in test [5] and in test [6] was inactive. The result in [7], in [8] and in test [9] was inactive. Besides, the Potency result in test [10], in test [11], in test [12], in test [13] and in test [14] was “inactive” in each case.

Turning to `CCCN1CCCC[C@H]1C(=O)Nc1c(C)cccc1C`, the call in test [1], in [2], in [3], in test [4], in test [5] and in [6] was inactive. Moreover, the molecule was classed as inactive in test [7], in [8] and in test [9]. The Potency result in test [10], in test [11], in test [13] and in test [14] was “inactive” throughout.

Consider `COc1c(N2C[C@@H]3CCCN[C@@H]3C2)c(F)cc2c(=O)c(C(=O)O)cn(C3CC3)c12`, for which the call in [1], in test [2], in [3], in test [4], in [5] and in test [6] was inactive. The result in test [7], in [8] and in test [9] was inactive. The Potency result in test [10], in [12], in test [13] and in [14] was “inactive” throughout.

Consider `O=C(O)CNC(=O)c1ccc([N+](=O)[O-])cc1`, for which the call in test [1], in [2], in [3], in [4], in test [5] and in test [6] was inactive. The molecule was called inactive in [7], in [8] and in [9]. Moreover, the Potency entry in [10], in test [11], in test [13] and in test [14] was “inactive” in each case.

Consider `CCOC(=O)c1cccc(N)c1`, for which the molecule was classed as inactive in [1], in [2], in test [3], in [4], in test [5] and in test [6]. For the same molecule, the result in test [7], in test [8] and in test [9] was inactive. Further, the Potency result in test [10], in [11], in [12], in test [13] and in test [14] was “inactive” each time.

With `C=CCS(=O)(=O)O`, the call in test [1], in test [2], in test [3], in test [4], in test [5] and in test [6] was inactive. In addition, the molecule was called inactive in [7], in test [8] and in [9]. For the same molecule, the Potency result in test [18], in test [10], in [11], in test [13] and in test [14] was “inactive” each time.

On to `CO/N=C(/C(=O)N[C@@H]1C(=O)N2C(C(=O)OCOC(=O)C(C)(C)C)=C(C)CS[C@H]12)c1csc(N)n1`, for which the call in [1], in test [2], in test [3], in test [4], in test [5] and in test [6] was inactive. Moreover, the result in test [7], in [8] and in [9] was inactive. Moreover, the Potency result in [10], in [11], in test [12], in test [13] and in [14] was “inactive” each time.

For `COc1cc(C(=O)N2CCCCCCC2)cc(OC)c1OC`, the call in [1], in [2], in test [3], in test [4], in test [5] and in [6] was inactive. Further, the outcome in test [7], in test [8] and in [9] was inactive. In addition, the Potency in [10] is 21.1 µM (active). The Potency entry in test [13] and in [14] was “inactive” throughout.

Turning to `NCCCNCCSP(=O)(O)O`, the outcome in test [1], in test [2], in test [3], in test [4], in test [5] and in test [6] was inactive. Also, the outcome in test [7], in test [8] and in [9] was inactive. Moreover, the Potency entry in [18], in test [10], in [11], in test [13] and in [14] was “inactive” each time.
